The sample as a whole holds a higher share of hits than the screen did.
Pf Dd2 growth: Plasmodium falciparum Dd2 growth inhibition; P. falciparum Dd2 growth, SYBR Green, 72 h; Potency, µM (highest dose often 28.9 µM), most hits filed as inhibitors; 4.3% of 120,000 active; active = well fitted inhibition curve with a large enough effect; note: nearly all actives have a fitted effect of over 65% in size
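Infected erythrocytes (Dd2, 0.3% parasitemia, 2.5% hematocrit final) are added to compound in RPMI-1640/Albumax II medium, grown 72 h at 37C in low oxygen, then lysed with saponin/Triton-X containing SYBR Green and read by fluorescence.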
A number is an active result; ! = not active in a repeat.

`COc1ccc(C(=O)NC2CCN(c3cnn(CC4CC4)c(=O)c3)CC2)c(OC)n1` gave Pf Dd2 growth inactive.
`O=C(NCc1nnc2n1C(C(=O)NCc1ccc3c(c1)OCO3)CC2)C1CC1` (configuration not stated) gave Pf Dd2 growth inactive.
For CNC(=O)[C@@H]1CN(C(=O)Cn2nc(C(F)(F)F)cc2C)C[C@H]1CO the results were Pf Dd2 growth inactive.
Screening CCOC(=O)COc1ccc(C2C(C(=O)OC)=C(C)NC3=C2C(=O)c2ccccc23)cc1Cl (configuration not stated) returned Pf Dd2 growth inactive.
For O=C(N[C@@H]1CN(Cc2ccc(F)cc2F)C[C@H]1CO)c1ccccc1 the results were Pf Dd2 growth 10µM.
`COc1ccc(C(=O)NC2CCN(c3cc(-c4ccc(OC)cc4)[nH]n3)C2)cc1` (configuration not stated) gave Pf Dd2 growth inactive.
Screening Cc1ccccc1CCC1CCCN(C(=O)CCc2cnccn2)C1 (configuration not stated) returned Pf Dd2 growth inactive.
For COc1ccc(CN2C(=O)C3(CCOCC3)CC2c2nnnn2C(C)(C)C)c(OC)c1 (configuration not stated) the results were Pf Dd2 growth inactive.
`O=C(Nc1ccc(F)c(F)c1)C1CCCN1S(=O)(=O)c1cccc2nsnc12` (configuration not stated) gave Pf Dd2 growth 11µM.
COc1cccc(C(=O)N2CCC3(C2)C(=O)N(CCc2ccccc2)c2ccccc23)c1 (configuration not stated) was read as Pf Dd2 growth 7.9µM.
Screening O=C(NC[C@H]1OC[C@@H](N(Cc2ccccc2)Cc2ccccc2)[C@@H]1O)Nc1ccccc1 returned Pf Dd2 growth inactive.
Screening COc1ccccc1-c1ccc(CN2CCCC(c3nc4ccc(C)cc4c(=O)[nH]3)C2)cc1 (configuration not stated) returned Pf Dd2 growth 7.94µM!.
Screening COc1ccc(NC(=O)CCNS(=O)(=O)c2cccc3nsnc23)cc1 returned Pf Dd2 growth inactive.
For O=C(N[C@@H]1CN(Cc2ccc(Cl)c(F)c2)C[C@H]1CO)C1CCC1 the results were Pf Dd2 growth inactive.
Screening CCc1ccc(C(=O)N2CCC(Oc3ncccc3C(=O)N(C)C)C2)cc1 (configuration not stated) returned Pf Dd2 growth inactive.
Screening Cc1ccc(OCC(=O)N2CCC3(CC2)N(CC2CC2)C(=O)CS3=O)cc1 (configuration not stated) returned Pf Dd2 growth inactive.
COc1ccccc1C(=O)NC1CCN(c2cnn(CC3CC3)c(=O)c2)CC1 was read as Pf Dd2 growth inactive.
COC[C@@H]1CN(Cc2cccc(OC)c2OC)C[C@H]1c1ccncc1 was read as Pf Dd2 growth inactive.
Screening O=C(NC1CCN(c2cc(-c3ccc(Cl)cc3)[nH]n2)C1)c1ccccc1Br (configuration not stated) returned Pf Dd2 growth inactive.
Screening COC(=O)[C@H](NC(=O)[C@@H]1C[C@H](NC(=O)NC(C)C)CN1C(=O)CSC)C(C)C returned Pf Dd2 growth inactive.
Cc1nn(-c2ccccc2)c(C)c1[C@@H]1C=C[C@@H](NC(=O)c2ccco2)C1 was read as Pf Dd2 growth 10µM.
Screening COc1ccc(OCC(O)Cn2c(=N)n(CCN3CCCCC3)c3ccccc32)cc1 (configuration not stated) returned Pf Dd2 growth 7.9µM.
Screening COc1cccc(CN2C(=O)OC3(CCN(C(=O)c4ccn(C)n4)CC3)C2(C)c2cccnc2)c1 (configuration not stated) returned Pf Dd2 growth inactive.
`c1ccc(C(CNc2nccc(-c3ccncc3)n2)N2CCOCC2)nc1` (configuration not stated) gave Pf Dd2 growth inactive.
For COc1ccc(-n2nc(C3CCN(C(=O)c4ccccc4F)CC3)[nH]c2=O)cc1 the results were Pf Dd2 growth inactive.
For CCNc1nccc(N2CCC(CC(=O)NCCCOC)CC2)n1 the results were Pf Dd2 growth inactive.
Cc1nn(-c2ccccc2)c(C)c1[C@@H]1C=C[C@@H](NC(=O)CCCC(=O)O)C1 was read as Pf Dd2 growth inactive.
Screening O=C1NCCCCCCN(C(=O)CN2CCCC2=O)[C@H]2C[C@H](c3nc(Cc4ccccc4)no3)C[C@@H]12 returned Pf Dd2 growth inactive.
COC1CCN(C(=O)c2ccnc(-c3nnc4ccc(N(C)C)nn34)c2)CC1 was read as Pf Dd2 growth inactive.
COc1ccc(C(=O)c2c(N)c(-c3nc(-c4ccc5c(c4)OCO5)cs3)c3ccccn23)cc1 was read as Pf Dd2 growth inactive.
Screening Cc1ccc(OCC(O)Cn2c(=N)n(CCN3CCCCC3)c3ccccc32)cc1 (configuration not stated) returned Pf Dd2 growth 2.8µM.
`CC(C)C(=O)Nc1ccc2c(c1)CN(CCc1ccc(F)cc1)C(=O)C(C)O2` (configuration not stated) gave Pf Dd2 growth inactive.
For O=C(O)CSc1c2c(nc3cc(C(=O)Nc4ccc(F)c(Cl)c4)ccc13)CCC2 the results were Pf Dd2 growth inactive.
`CCn1cc(-c2ccc(OC)cc2)cc1C(=O)NCCN1CCN(C)CC1` gave Pf Dd2 growth inactive.
For COc1ccc(CC(=O)N2CC(=O)Nc3ccc(Br)cc3C2c2ccc(F)cc2)cc1 (configuration not stated) the results were Pf Dd2 growth inactive.
For CC(=O)Nc1cccc(-c2cc3c(cn2)CN(Cc2ccccc2)CCN3)c1 the results were Pf Dd2 growth inactive.
For Cc1nc(-c2ccccc2)cc([C@H]2CN3CC[C@H]2C[C@@H]3CNC(=O)C(C)(C)C)n1 the results were Pf Dd2 growth inactive.
`Cc1ccccc1-n1cc(-c2ccnc(NC(C)Cc3ccncc3)n2)cn1` (configuration not stated) gave Pf Dd2 growth 8.9µM.
Screening CC(=O)NC[C@H]1C[C@@H]2CCN1C[C@@H]2c1cc(-c2ccccc2)nc(C)n1 returned Pf Dd2 growth inactive.
Screening Cn1nccc1C(=O)N1CCCCCCNC(=O)[C@@H]2C[C@@H](c3nc(Cc4ccccc4)no3)C[C@@H]21 returned Pf Dd2 growth inactive.
Cc1ccc(-n2c(/C=C/c3cc(Br)cs3)nc3ccccc3c2=O)cc1C was read as Pf Dd2 growth inactive.
Screening COc1ccc(C(=O)NC2CC2)c(OC2CCN(Cc3cccc(SC)c3)CC2)c1 returned Pf Dd2 growth inactive.
Screening COC[C@@H]1CN(S(=O)(=O)Cc2ccccc2)C[C@H]1c1ccncc1 returned Pf Dd2 growth inactive.
COc1ccc(-c2cc(N3CCCC(NC(=O)c4cc(C)cc(C)c4)C3)n[nH]2)cc1 (configuration not stated) was read as Pf Dd2 growth 8.91µM.

Assay outcomes deposited in PubChem by National Center for Advancing Translational Sciences (NCATS).
